Source: the supplement of paper PMC10849652
Targets with a hit are over-represented here; the source holds about 8,800 in all. About 0.5% of all pairs of compound and target were hits. A number with no mark means an inactive call.

Legend:
Assay in all cases: log2 fold change, soluble protein after heating vs DMSO (PISA); higher = thermal stabilisation; K562 lysate, 10 uM; active = over 0.2 and 3.5 SD of the protein, either way, in both replicates (recomputed)
vemurafenib = compound: CCCS(=O)(=O)Nc1ccc(F)c(C(=O)c2c[nH]c3ncc(-c4ccc(Cl)cc4)cc23)c1F [vemurafenib]
In short: (§1)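 K562 pellets were dounce-homogenised in PBS pH 7.4 with 1 mM MgCl2, and the crude extract at 1 mg/mL protein was treated with 10 μM compound for 30 min. Aliquots were heated for 3 min across 48°C-58°C, pooled, and brought to 0.5% NP-40 at 4°C; soluble protein was the supernatant after 21,000xg for 90 min. Soluble protein was quantified by TMTpro 16plex LC-MS/MS with channel sums equalised, and reported as log2 fold change in thermal stability against DMSO controls, with values from duplicates.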

[1] = compound: CCCS(=O)(=O)Nc1ccc(F)c(C(=O)c2c[nH]c3ncc(Cl)cc23)c1F
In short: as §1

barasertib = compound: CCN(CCCOc1ccc2c(Nc3cc(CC(=O)Nc4cccc(F)c4)[nH]n3)ncnc2c1)CCOP(=O)(O)O [barasertib]
In short: as §1

[2] = compound: CC[C@@H]1C(=O)N(C)c2cnc(Nc3ccc(C(=O)NC4CCN(C)CC4)cc3OC)nc2N1C1CCCC1
In short: as §1

volasertib = compound: CC[C@@H]1C(=O)N(C)c2cnc(Nc3ccc(C(=O)N[C@H]4CC[C@H](N5CCN(CC6CC6)CC5)CC4)cc3OC)nc2N1C(C)C [volasertib]
In short: as §1

[3] = compound: CCn1c(C(=O)N(C2CC2)C2CC2)cc2c3c(ncn3C)c(Nc3cc(C)n(C)n3)nc21
In short: as §1

[4] = compound: CCn1cc(-c2ccnc3[nH]c(-c4cccc(CN(C)C)c4)cc23)c(-c2ccc(NC(=O)N(C)C)cc2)n1
In short: as §1

[5] = compound: CN1CCC(CNc2ccc3ncc(-c4cccc(OC(F)(F)F)c4)n3n2)CC1
In short: as §1

saracatinib = compound: CN1CCN(CCOc2cc(OC3CCOCC3)c3c(Nc4c(Cl)ccc5c4OCO5)ncnc3c2)CC1 [saracatinib]
In short: as §1

sotrastaurin = compound: CN1CCN(c2nc(C3=C(c4c[nH]c5ccccc45)C(=O)NC3=O)c3ccccc3n2)CC1 [sotrastaurin]
In short: as §1

UniProt Q9BZE2, sequence (Q9BZE2 whole entry, looked up): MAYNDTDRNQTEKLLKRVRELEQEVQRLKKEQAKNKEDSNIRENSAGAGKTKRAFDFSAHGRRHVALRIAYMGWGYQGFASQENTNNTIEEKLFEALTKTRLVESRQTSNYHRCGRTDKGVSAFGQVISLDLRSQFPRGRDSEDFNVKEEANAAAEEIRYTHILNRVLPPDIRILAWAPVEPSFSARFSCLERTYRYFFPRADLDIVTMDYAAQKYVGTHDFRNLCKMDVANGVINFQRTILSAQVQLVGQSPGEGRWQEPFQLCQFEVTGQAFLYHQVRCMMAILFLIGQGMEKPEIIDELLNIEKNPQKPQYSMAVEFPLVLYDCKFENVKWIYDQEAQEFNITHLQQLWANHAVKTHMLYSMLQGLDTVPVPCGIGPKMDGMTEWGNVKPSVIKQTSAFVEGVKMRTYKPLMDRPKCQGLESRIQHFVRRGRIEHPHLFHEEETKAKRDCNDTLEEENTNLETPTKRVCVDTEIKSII
UniProt P14314, sequence (P14314 whole entry, looked up): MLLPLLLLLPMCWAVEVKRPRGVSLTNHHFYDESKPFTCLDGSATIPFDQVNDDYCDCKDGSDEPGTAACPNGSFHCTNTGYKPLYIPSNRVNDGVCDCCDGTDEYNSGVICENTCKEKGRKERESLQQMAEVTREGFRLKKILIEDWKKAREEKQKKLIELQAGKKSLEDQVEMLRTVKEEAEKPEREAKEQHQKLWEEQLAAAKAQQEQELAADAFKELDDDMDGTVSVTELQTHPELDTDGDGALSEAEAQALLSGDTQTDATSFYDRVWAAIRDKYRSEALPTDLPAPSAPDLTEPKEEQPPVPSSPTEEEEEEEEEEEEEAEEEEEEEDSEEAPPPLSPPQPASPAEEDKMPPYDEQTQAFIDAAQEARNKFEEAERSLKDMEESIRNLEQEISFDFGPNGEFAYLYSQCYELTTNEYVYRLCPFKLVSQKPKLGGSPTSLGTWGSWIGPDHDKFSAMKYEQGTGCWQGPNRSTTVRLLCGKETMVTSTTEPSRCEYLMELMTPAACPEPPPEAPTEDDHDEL
UniProt Q15366, sequence (Q15366 whole entry, looked up): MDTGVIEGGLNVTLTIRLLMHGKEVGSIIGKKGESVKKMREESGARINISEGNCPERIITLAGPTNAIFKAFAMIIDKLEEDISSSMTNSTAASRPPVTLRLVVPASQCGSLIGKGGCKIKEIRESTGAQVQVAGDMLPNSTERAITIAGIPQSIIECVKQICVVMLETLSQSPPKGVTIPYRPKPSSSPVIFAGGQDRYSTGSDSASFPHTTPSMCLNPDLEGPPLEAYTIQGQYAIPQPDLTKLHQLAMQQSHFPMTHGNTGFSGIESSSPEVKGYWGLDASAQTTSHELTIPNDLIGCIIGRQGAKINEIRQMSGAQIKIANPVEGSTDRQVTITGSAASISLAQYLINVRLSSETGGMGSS
UniProt Q12972, sequence (Q12972 whole entry, looked up): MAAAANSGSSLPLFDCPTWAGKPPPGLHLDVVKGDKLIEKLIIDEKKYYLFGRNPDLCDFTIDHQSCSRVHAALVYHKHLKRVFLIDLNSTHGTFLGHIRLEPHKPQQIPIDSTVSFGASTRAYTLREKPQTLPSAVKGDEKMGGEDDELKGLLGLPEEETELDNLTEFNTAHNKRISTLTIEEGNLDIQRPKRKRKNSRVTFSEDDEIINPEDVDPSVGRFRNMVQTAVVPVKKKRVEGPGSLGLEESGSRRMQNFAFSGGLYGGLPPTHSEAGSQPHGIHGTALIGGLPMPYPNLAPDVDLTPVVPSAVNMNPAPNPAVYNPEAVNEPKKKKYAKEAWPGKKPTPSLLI
UniProt Q5VU43, sequence (Q5VU43 whole entry, looked up): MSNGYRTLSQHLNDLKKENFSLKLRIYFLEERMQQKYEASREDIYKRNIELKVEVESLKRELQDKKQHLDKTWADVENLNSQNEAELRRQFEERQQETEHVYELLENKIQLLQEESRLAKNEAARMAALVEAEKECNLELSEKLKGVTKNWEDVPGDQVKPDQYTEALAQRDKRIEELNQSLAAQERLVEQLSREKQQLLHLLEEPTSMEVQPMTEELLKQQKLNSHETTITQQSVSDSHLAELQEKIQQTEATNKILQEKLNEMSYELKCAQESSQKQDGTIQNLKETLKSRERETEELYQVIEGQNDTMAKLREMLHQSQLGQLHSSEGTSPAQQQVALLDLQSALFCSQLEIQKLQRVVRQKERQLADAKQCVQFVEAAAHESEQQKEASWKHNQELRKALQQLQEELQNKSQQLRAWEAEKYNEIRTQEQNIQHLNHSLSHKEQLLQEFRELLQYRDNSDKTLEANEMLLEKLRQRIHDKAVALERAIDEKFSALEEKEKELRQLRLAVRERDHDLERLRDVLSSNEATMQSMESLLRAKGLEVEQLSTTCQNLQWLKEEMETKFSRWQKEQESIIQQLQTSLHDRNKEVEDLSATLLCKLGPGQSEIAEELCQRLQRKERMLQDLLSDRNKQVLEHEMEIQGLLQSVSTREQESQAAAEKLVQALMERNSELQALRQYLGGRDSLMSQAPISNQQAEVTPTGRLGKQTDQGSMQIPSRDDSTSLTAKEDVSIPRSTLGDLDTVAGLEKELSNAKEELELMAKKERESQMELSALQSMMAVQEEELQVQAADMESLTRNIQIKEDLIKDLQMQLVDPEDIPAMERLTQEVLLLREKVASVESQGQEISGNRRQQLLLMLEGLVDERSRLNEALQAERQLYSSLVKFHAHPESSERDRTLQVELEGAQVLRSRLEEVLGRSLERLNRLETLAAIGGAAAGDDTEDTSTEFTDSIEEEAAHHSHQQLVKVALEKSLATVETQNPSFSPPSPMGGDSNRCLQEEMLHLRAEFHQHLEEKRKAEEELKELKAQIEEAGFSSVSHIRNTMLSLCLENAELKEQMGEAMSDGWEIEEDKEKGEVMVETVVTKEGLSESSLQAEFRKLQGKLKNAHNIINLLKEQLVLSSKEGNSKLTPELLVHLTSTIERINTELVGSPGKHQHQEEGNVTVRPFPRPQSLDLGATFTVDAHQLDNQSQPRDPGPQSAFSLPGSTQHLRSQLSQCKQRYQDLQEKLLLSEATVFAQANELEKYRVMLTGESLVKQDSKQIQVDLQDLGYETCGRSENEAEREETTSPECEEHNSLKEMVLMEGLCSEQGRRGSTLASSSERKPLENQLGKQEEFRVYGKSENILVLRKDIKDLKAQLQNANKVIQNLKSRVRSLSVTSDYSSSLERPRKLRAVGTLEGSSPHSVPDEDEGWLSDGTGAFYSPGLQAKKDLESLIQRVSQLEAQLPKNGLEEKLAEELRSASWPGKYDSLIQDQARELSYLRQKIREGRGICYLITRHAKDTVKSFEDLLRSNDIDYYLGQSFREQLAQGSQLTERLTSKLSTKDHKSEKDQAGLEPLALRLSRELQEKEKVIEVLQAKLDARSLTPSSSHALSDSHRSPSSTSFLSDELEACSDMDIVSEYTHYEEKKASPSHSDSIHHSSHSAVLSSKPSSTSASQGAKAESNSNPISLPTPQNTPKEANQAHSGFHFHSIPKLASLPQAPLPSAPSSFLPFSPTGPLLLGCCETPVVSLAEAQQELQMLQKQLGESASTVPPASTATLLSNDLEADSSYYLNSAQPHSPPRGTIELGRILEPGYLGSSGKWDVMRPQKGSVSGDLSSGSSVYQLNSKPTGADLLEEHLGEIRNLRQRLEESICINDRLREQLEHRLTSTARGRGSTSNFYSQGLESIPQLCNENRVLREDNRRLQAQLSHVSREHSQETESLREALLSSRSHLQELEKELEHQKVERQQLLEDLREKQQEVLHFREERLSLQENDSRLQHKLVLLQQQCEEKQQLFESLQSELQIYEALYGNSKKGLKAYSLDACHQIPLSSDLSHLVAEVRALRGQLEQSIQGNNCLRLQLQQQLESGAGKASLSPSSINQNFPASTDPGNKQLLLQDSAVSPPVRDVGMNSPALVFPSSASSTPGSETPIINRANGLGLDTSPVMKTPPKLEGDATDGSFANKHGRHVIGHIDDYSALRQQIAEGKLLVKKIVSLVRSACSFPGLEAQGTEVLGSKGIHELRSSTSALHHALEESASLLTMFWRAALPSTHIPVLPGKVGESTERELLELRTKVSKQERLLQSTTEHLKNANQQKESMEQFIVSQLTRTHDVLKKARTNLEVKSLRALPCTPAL
UniProt Q8TCG2, sequence (Q8TCG2 whole entry, looked up): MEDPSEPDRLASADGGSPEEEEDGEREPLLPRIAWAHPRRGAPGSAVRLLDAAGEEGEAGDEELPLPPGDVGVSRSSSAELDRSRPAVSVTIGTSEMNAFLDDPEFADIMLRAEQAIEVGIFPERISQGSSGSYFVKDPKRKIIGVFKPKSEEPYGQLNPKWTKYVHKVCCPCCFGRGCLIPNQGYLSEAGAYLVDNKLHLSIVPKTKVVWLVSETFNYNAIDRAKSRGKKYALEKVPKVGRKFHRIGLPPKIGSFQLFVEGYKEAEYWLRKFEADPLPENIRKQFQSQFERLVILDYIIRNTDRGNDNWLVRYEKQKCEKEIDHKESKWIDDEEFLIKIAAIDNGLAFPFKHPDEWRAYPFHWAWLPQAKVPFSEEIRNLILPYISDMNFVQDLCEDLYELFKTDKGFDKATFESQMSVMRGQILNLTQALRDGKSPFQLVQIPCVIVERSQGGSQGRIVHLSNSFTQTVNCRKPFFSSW
UniProt Q93096, sequence (Q93096 whole entry, looked up): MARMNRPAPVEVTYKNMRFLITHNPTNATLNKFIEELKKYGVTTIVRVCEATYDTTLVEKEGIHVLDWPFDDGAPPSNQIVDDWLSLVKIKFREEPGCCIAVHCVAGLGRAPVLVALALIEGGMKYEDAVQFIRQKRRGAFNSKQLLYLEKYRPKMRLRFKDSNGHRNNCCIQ
UniProt Q9H0N5, sequence (Q9H0N5 whole entry, looked up): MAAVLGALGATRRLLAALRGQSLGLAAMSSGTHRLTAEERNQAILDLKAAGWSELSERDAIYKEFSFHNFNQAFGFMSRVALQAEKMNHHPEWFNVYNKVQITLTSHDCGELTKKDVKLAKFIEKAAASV

Target | log2 fold change (vemurafenib) | log2 fold change [1] | log2 fold change (barasertib) | log2 fold change [2] | log2 fold change (volasertib) | log2 fold change [3] | log2 fold change [4] | log2 fold change [5] | log2 fold change (saracatinib) | log2 fold change (sotrastaurin)
PRKACA (UniProt P17612) | -0.036 | -0.016 | 0.006 | 0.095 | -0.043 | -0.081 | -0.418 | 0.351 | -0.075 | 0.216
PPP1R8 (UniProt Q12972) | 0.049 | -0.011 | -0.032 | 0.08 | -0.007 | -0.031 | -0.28 (active) | 0.176 | -0.038 | 0.015
PLEKHF1 (UniProt Q96S99) | 0.019 | -0.008 | 0.004 | -0.004 | 0.002 | 0.059 | -0.062 | 0.018 | 0.007 | -0.028
PRPF6 (UniProt O94906) | -0.019 | 0.004 | 0.039 | -0.057 | -0.015 | 0.019 | 0.034 | -0.049 | 0.009 | 0.025
PRKCSH isoform 2 (UniProt P14314) | 0.007 | -0.053 | -0.159 | 0.03 | -0.052 | -0.101 | -1.03 (active) | 0.326 | 0.022 | 0.199
PDXK (UniProt O00764) | 0.005 | -0.001 | -0.014 | 0.329 (active) | 0.025 | -0.004 | -0.134 | 0.156 | -0.023 | -0.016
PGGT1B (UniProt P53609) | -0.159 | 0.004 | 0 | -0.041 | 0.1 | 0.006 | 0.011 | 0.008 | 0.028 | -0.029
PXMP4 (UniProt Q9Y6I8) | 0.343 | 0.114 | 0.04 | -0.035 | -0.039 | 0.064 | -0.246 | 0.006 | 0.036 | 0.025
PRPH isoform 2 (UniProt P41219) | 0.03 | -0.05 | -0.13 | -0.102 | -0.028 | 0.098 | 0.132 | -0.1 | 0.071 | 0.036
PPP2CA (UniProt P67775) | 0.061 | -0.008 | -0.012 | 0.032 | -0.012 | 0.02 | 0.13 | 0.049 | 0.039 | -0.047
PPFIA2 (UniProt O75334) | 0.062 | -0.018 | 0.054 | 0.01 | 0.02 | -0.127 | -0.255 | 0.146 | -0.016 | -0.05
PCBD2 (UniProt Q9H0N5) | 0.004 | -0.017 | 0.013 | 0.018 | 0.016 | 0.031 | -0.237 | 0.11 | -0.05 | 0.055
PRKD2 isoform 3 (UniProt Q9BZL6) | 0.041 | -0.048 | 0.034 | -0.358 (active) | -0.131 | 0.097 | 0.038 | -0.07 | 0 | 0.085
PI4K2B (UniProt Q8TCG2) | -0.003 | -0.006 | 0.023 | 0.07 | -0.032 | -0.062 | 0.081 | 0.121 | -0.009 | 0.132
PCIF1 (UniProt Q9H4Z3) | 0.03 | -0.012 | 0.088 | 0.023 | 0.005 | 0.029 | -0.223 | 0.011 | -0.001 | -0.036
PEF1 (UniProt Q9UBV8) | -0.025 | 0.015 | 0.189 | 0.033 | 0.009 | -0.001 | -0.116 | -0.043 | -0.025 | -0.016
PIP4K2B (UniProt P78356) | 0.016 | 0.012 | -0.045 | 0.21 (active) | 0.092 | 0.038 | 0.048 | 0.065 | -0.045 | -0.009
PUF60 (UniProt Q9UHX1) | 0.002 | 0.015 | -0.005 | 0.002 | 0.003 | -0.015 | 0.116 | -0.018 | 0 | -0.02
PTPN6 isoform 4 (UniProt P29350) | 0.02 | -0.089 | 0.081 | -0.487 (active) | 0.014 | 0.026 | -0.038 | -0.024 | -0.046 | 0.006
PDIA4 (UniProt P13667) | -0.007 | -0.02 | -0.028 | 0.017 | 0.012 | -0.008 | 0.036 | -0.045 | 0.012 | 0
POLR2F (UniProt P61218) | 0.077 | -0.018 | 0.034 | -0.043 | 0.036 | 0.078 | 1.25 (active) | -0.211 | -0.042 | 0.02
PCBP2 isoform 8 (UniProt Q15366) | 0.078 | 0.051 | 0.016 | 0.001 | -0.05 | -0.152 | 0.054 | -0.003 | -0.018 | -0.045
PRAME (UniProt P78395) | 0.028 | -0.012 | 0.003 | -0.086 | -0.009 | 0.017 | -0.058 | 0.011 | 0 | 0.018
PHKB isoform 3 (UniProt Q93100) | -0.043 | -0.007 | 0.04 | 0.022 | -0.034 | 0.009 | -0.146 | 0.138 | 0.019 | -0.014
PTPN7 isoform 3 (UniProt P35236) | 0.016 | 0.06 | 0.026 | -0.025 | -0.06 | 0.063 | -0.076 | 0.124 | 0.005 | 0.015
PWP2 (UniProt Q15269) | 0.033 | 0.045 | 0.044 | 0.006 | -0.013 | 0.018 | 0.015 | -0.038 | 0.015 | 0.052
PTP4A1 (UniProt Q93096) | -0.006 | -0.029 | -0.041 | 0.017 | 0.036 | 0.019 | 0.177 | -0.05 | 0.001 | 0
PDE4DIP isoform 4 (UniProt Q5VU43) | 0.027 | 0.011 | 0.092 | 0.046 | 0.025 | 0.04 | -0.04 | -0.005 | 0.034 | -0.014
PIP4P2 (UniProt Q8N4L2) | 0.038 | 0.031 | 0.311 | 0.039 | 0.01 | -0.016 | 0.022 | 0.03 | 0.038 | -0.16
PUS3 (UniProt Q9BZE2) | 0.083 | 0.036 | 0.074 | -0.058 | -0.007 | 0.071 | 0.193 | -0.195 | 0.018 | 0.052
